Among the data in PubChem BioAssay AID540364 (The Scripps Research Institute Molecular Screening Center, 2011) are activation values, retold here.

The campaign covered roughly 360,000 compounds. About 2,000 (0.56%) were called active. The list comes from a sample in which actives are over-represented; it also holds similar structures and randomly drawn compounds. A number with no mark means an inactive call.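 Rule for the calls: active = activation above the average of all compounds screened plus 3 SD, cutoff fixed separately per campaign (cut at about 7.5% in these data); inactive = the rest.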

This assay can be described thus: GAA850 frataxin promoter reporter upregulation – cell-based, luciferase luminescence, HEK293 lucGAA850, primary screen (AID 540364).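 Note: 0% = DMSO wells and 100% = 10 µM SAHA wells.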 To be noted: HEK293 lucGAA850 FXN promoter luciferase reporter, 24 h; at 6 µM; active compounds read high; percent of 10 µM SAHA response.
On to `CC(=O)N1c2ccc(S(=O)(=O)N3CCC(C(=O)NC4CCCC(C)C4C)CC3)cc2CC1C` (stereo not given), for which the activation is 1.08%.

On to `COc1cc(/C=C/C(=O)Nc2ccc(OC)c(S(=O)(=O)N3CCOCC3)c2)ccc1OCC#N`, for which the activation is -0.85%.

In the case of `CC1(Cc2cccc(C#N)c2)C(=O)Nc2ccc(-c3cccc(C(F)(F)F)c3)cc21` (stereo not given), the activation is 11.2% (active).

For the compound `Cc1cc(C)n2nc(C(=O)NC(C)(C)C)nc2n1`, the activation was -0.66%.

Regarding `CCOc1cc(/C=N/Nc2cc(C)nc3ccc(C)cc23)ccc1O`, the activation was -0.68%.

With `CCCS(=O)(=O)N1CCC(C(=O)NCCCN(C)Cc2ccccc2)CC1`, the activation was -0.04%.

With `Cc1cc(OCc2cc(C(=O)NCc3cc(C(C)C)no3)no2)cc(C)c1Cl`, the activation was 8.34% (active).

Take `COc1ccc(NC(=O)CSc2nc(SC)ns2)c(OC)c1`: the activation was 7.6% (active).

For `CN(C)C(CNC(=O)c1cc(Br)c(Br)s1)c1ccco1` (stereo not given), the activation is 0.51%.

For `CN1C(=O)/C(=N/OC(=O)c2ccccc2Br)c2ccccc21`, the activation was 2.92%.

For the compound `CCn1c(CC(=O)Nc2ccccc2C)nnc1SCC(=O)NC1=NCCS1`, the activation was -0.89%.

For `CC(C)c1ccc(S(=O)(=O)N2CCC3(CC2)OCCO3)cc1`, the activation was -0.76%.

Take `Nc1ccc(C(=O)Nc2ccccc2N)cc1`: the activation was 13.5% (active).

As to `Cc1ccc(-c2c3c(=O)n(C)c(=O)n(C)c3cn2-c2ccccc2O)cc1`, the activation was -0.62%.

For `CCC1(CC)Cc2ccccc2-c2nc(CCl)[nH]c(=O)c21`, the activation was 8.24% (active).

`c1ccc(-c2cc(-c3ccccc3)[nH]n2)cc1`: the activation is 10.4% (active).

Turning to `Cc1cc(=O)oc(C)c1C(=O)NCc1ccc(F)cc1`, the activation is 14% (active).

On to `COc1cc(OC)cc(-c2c(-c3cccs3)c3cc(-c4ccc(OC)cc4F)ccc3n2C)c1`, for which the activation is 0.9%.

In the case of `CCC(C)(C(=O)NC1CCCC1)N(C(=O)CNC(C)=O)c1ccc(C)cc1` (stereo not given), the activation was -0.84%.

With `CN(C)c1ccc(NC(=S)N(CCc2ccccc2)C2CC(=O)N(c3c(Cl)cccc3Cl)C2=O)cc1` (stereo not given), the activation was 0.24%.

Regarding `COc1ccc(Nc2oc(-c3ccccc3Cl)nc2C#N)cc1`, the activation is -4.29%.

Regarding `Fc1c(F)c(C(F)(F)F)c(F)c(F)c1N1CCN(c2ccc3nnc(C(F)(F)F)n3n2)CC1`, the activation was -0.98%.

`CC(C)(C)c1ccc(C(=O)NNC(=O)Cc2ccccc2)cc1`: the activation was 3.03%.

For `O=C(NCCCNC(=O)c1ccccc1Cl)c1cnccn1`, the activation was 1.82%.

In the case of `CCOC(=O)C1CCN(C(=O)CN2C(=O)NC(C)(c3ccc4cc(OC)ccc4c3)C2=O)CC1` (stereo not given), the activation is -1.63%.

Take `CN(C)CCNC(=O)c1ccc(Cl)c2cc3ccccc3nc12`: the activation is 22.7% (active).

Regarding `COC(=O)[C@]1(Cc2ccccc2)N[C@H](CN(C)S(=O)(=O)c2ccc(F)cc2)[C@@H]2C(=O)N(Cc3ccccc3)C(=O)[C@@H]21`, the activation was -3.95%.

With `O=C(/C=C/Nc1ccccc1)c1cnc(-c2ccccc2)s1`, the activation was -1.96%.

Take `CCCN=C1N(C)C[C@@H]2[C@@H]3C(=O)N(Cc4ccccc4)C(=O)[C@@H]3[C@](C)(C(=O)OC)N12`: the activation is -0.73%.

For `Cc1ccc(S(=O)(=O)N(C)c2nc3ccccc3n3c(C(C)C)nnc23)cc1`, the activation was 5.84%.

For the compound `Cn1nnnc1SCc1cc(=O)[nH]c2ccccc12`, the activation is 0.27%.

As to `CC(=O)c1ccc(NC(=O)CCc2nnc3ccc(NCc4ccco4)nn23)cc1`, the activation was 3.69%.

As for `O=C(NCc1cccnc1)Nc1cccc(NC(=O)NCc2cccnc2)c1F`, the activation was 0.81%.

`CN(C)CCNC(=O)c1cccc(-c2cnc3c(NC=O)cc(-c4cccc(C(F)(F)F)c4)cn23)c1`: the activation is -0.71%.

Turning to `CC1=C(C(=O)N2CCOCC2)CC(CC(=O)NCc2cccc3ccccc23)C(=O)N1CCC1=CCCCC1` (stereo not given), the activation was -1.16%.

With `Cc1ccc(CNC(=O)Nc2nnc([C@H]3C[C@H](O)[C@@H](CO)O3)s2)cc1`, the activation is 0.3%.

For the compound `O=C(CN1C(=O)NC2(CCCC2)C1=O)NCC1CCCO1` (stereo not given), the activation was 0.59%.

On to `O=C(c1cc(-c2ccc(Cl)cc2)on1)N1CCN(c2ccccc2)CC1`, for which the activation is 3.73%.

Take `Cc1cc(C)c2c(-n3cccc3)c(C(=O)NNS(=O)(=O)c3ccc(F)cc3)sc2n1`: the activation is -0.88%.

On to `O=[N+]([O-])c1ccc(C=Nc2ccc(Cl)cc2Cl)s1`, for which the activation was 9.39% (active).

For the compound `Cc1ccc(C2NC(=S)NC3=C2N2CCC3CC2)cc1` (stereo not given), the activation was 1.46%.

Turning to `COc1ccc(CCNCC(O)Cn2ccc3ccccc32)cc1OC` (stereo not given), the activation is 0.29%.

As for `COc1ccc(C2NC(=O)C(=O)/C2=C(\O)c2ccc(Cl)cc2)cc1OC` (stereo not given), the activation was -0.36%.

For the compound `CCOC(=O)C1CCN(c2ncnc3c2c(-c2ccccc2)cn3-c2ccc(C)cc2)CC1`, the activation was 0.35%.

Take `CC(C)c1ccc(NS(=O)(=O)c2cn(C)c(=O)n(C)c2=O)cc1`: the activation was 14.8% (active).

As to `OC(c1ccc(Cl)c(F)c1)c1ncc(-c2ccccc2Cl)[nH]1` (stereo not given), the activation is 0.22%.

Turning to `Cc1ccccc1-n1c(C)cc(/C=N/NC(=O)c2ccc(CN3CCOCC3)cc2)c1C`, the activation was 0.54%.

Take `CC1CCC2(CC1)NC(=O)N(Cc1nnc(-c3cccs3)o1)C2=O` (stereo not given): the activation was 1.39%.

Take `CC(OC(=O)CCC(=O)c1ccccc1)C(=O)Nc1ccc(F)cc1` (stereo not given): the activation is 0.37%.

For the compound `COc1ccc(C2Nc3ccccc3C(=O)N2Cc2ccccc2)cc1Cn1nnc2ccccc21` (stereo not given), the activation was -2.6%.
